Sampled rows, rich in hits. Any-hit rate of the full collection: about 1.5%.
TMEM16A act: activators or potentiators of mouse TMEM16A chloride channel; Q8BHY3; HEK293 TMEM16A/YFP-H148Q/I152L, iodide quench fluorescence; active compounds read low; B-score at 10 µM; actives 0.3% (n = 340,000); AID 623877;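 active = fluorescence-ratio B-score plate-corrected deviation score at least 3 library SD below zero, with starting fluorescence score within 5 deviations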;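 also: channel opened by trigger with iodide after compound preincubation; score built on the fluorescence ratio of max minus min over baseline; more negative score means more quench and so TMEM16A activation or potentiation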
Target sequence (Q8BHY3 whole entry, looked up): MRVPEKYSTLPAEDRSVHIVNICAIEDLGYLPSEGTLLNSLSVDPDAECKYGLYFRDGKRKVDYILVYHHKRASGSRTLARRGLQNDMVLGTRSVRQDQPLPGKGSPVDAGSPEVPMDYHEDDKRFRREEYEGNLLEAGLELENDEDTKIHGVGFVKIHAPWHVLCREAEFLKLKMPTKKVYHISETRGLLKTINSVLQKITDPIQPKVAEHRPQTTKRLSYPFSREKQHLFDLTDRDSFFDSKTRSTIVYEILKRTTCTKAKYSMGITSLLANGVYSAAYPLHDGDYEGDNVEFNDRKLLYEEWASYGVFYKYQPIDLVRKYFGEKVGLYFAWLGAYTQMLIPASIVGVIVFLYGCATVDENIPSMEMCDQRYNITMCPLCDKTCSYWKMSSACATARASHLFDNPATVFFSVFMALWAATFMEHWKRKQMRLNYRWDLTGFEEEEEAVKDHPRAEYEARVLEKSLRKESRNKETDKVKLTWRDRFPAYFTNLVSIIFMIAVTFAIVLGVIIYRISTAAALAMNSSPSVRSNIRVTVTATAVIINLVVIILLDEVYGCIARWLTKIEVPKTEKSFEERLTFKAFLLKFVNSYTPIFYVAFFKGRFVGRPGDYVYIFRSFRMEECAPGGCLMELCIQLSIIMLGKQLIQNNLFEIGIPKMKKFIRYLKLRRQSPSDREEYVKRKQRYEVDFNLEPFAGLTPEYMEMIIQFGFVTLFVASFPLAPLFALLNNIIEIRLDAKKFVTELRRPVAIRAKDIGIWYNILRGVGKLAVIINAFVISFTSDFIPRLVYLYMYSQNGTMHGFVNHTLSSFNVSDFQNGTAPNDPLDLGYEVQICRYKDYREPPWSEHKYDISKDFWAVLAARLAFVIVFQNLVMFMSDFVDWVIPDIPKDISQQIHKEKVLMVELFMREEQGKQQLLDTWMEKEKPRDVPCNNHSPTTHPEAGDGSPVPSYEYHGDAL
DAGLB inhibitor: diacylglycerol lipase beta (human) inhibition. Q8NCG7. actives 0.059% (n = 340,000). HEK293T DAGLB membrane lysate, EnzChek fluorogenic substrate. AID 504411. inhibition, % at 5.17 µM; in the data active = inhibition above about 34%;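 also: 0% = enzyme with vehicle and 100% = wells lacking enzyme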
iPSC survival up: hiPSC single-cell survival enhancement; ATPlite luminescence; 100% = ROCK inhibitor wells, 0% = DMSO; survival enhancement, % at 20 µM; actives 0.044% (n = 360,000); AID 602274; in the data active = survival enhancement above about 18%;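 also: cells exposed to compounds for 16 hours before the ATP read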
ABCB6 inh 2: inhibitors of human ABC transporter ABCB6 | Q9NP58 | K562-ABCB6 porphyrin accumulation, flow cytometry, 1 h; active compounds read low | fluorescence ratio to DMSO, % at 10 µM | actives 0.19% (n = 360,000) | AID 602162;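 active = fluorescence ratio to DMSO below 75%, the collection mean minus 3 SD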;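 also: signal is porphyrin accumulated inside mitochondria; 100% equals median channel fluorescence of DMSO control wells; lower ratio means ABCB6 inhibition with less porphyrin fluorescence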
ANO1 block: mouse TMEM16A channel inhibition, primary screen | Q8BHY3 | HEK293 TMEM16A/YFP iodide influx fluorescence, ionomycin | normalized B-score (activity score, 25-100; higher = stronger inhibition) at 10 µM | actives 1.2% (n = 310,000) | AID 588511;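 active = ratio plate-corrected score three or more library SD toward inhibition, starting fluorescence score within five deviations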;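 also: score derived from kinetic fluorescence span divided by baseline fluorescence per well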
TMEM16A reconf: TMEM16A (mouse) chloride channel inhibition, re-confirmation. inhibition, % at 10 µM. shares compounds with ANO1 block. HEK293 TMEM16A/YFP-H148Q, iodide quench fluorescence; ionomycin added to raise cell calcium. actives 39% (n = 2,300);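 active = mean duplicate percent inhibition, scaled so buffer wells are 0 and the reference blocker 100, over three buffer SD above buffer mean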
TMEM16A Ca cntr: alters calcium mobilization in TMEM16A HEK293 cells, counter-screen; TMEM16A/YFP HEK293, Fluo4 calcium mobilization; actives 2% (n = 2,300); shares compounds with ANO1 block; calcium response (% of ionomycin), % at 10 µM; AID 652231;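 active = duplicate-averaged calcium signal over 20% of the ionomycin maximum, relative to buffer baseline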;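 also: each well's signal is peak minus trough fluorescence divided by its pre-addition baseline; 0% = buffer wells and 100% = ionomycin wells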
Parental YFP cnt: counter-screen for TMEM16A inhibitors: effect in parental YFP-HEK293 cells | 2,300 tested, under 10 active | YFP ratio F(max-min)/F0 at 10 µM | shares compounds with ANO1 block | iodide YFP quench, ionomycin;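 active = yellow fluorescent protein signal ratio exceeding the buffer control mean by over 5 SD of those controls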;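 also: ratio is mean of duplicate wells from kinetic YFP trace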
ClC-1 rat inh: rat ClC-1 inhibition, TMEM16A specificity screen; shares compounds with ANO1 block; CHO ClC-1-YFP, iodide influx fluorescence quench; iodide control reads 0, buffer control 100; ratio percent, % at 10 µM; 2,300 tested, under 10 active;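 active = duplicate-mean ratio percent above the mean of iodide-only control wells, which defines zero, plus 5 of their SD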;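 also: higher percent means stronger block of ClC-1 iodide influx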
The depositor's hits bear a star; i = inactive; x = not tested or not shown.

SMILES	TMEM16A act	DAGLB inhibitor	iPSC survival up	ABCB6 inh 2	ANO1 block	TMEM16A reconf	TMEM16A Ca cntr	Parental YFP cnt	ClC-1 rat inh
O=C(NC1CCCC1)c1ccc(Cl)c(S(=O)(=O)N2CCCCC2)c1	i	-1.2	-0.5	86.0	i	x	x	x	x
Cc1ccc(-c2nn3c(C)nnc3s2)cc1N	i	-0.2	-2.0	103.0	100*	i	i	-1.17	-10.5
O=C1NCCN1CCNc1nc(NCC2CC2)nc2cc(-c3ccccc3)sc12	x	x	-2.4	96.0	x	x	x	x	x
COc1ccc(C(=O)NNC(=S)NC(=O)c2ccco2)cc1	i	3.2	-2.6	104.0	i	x	x	x	x
COC(=O)c1ccc(-c2noc(CN(C)Cc3ccncc3C)n2)cc1	i	-1.5	3.0	104.0	25*	i	i	-0.966	-4.0
Cc1cc(C)c(S(=O)(=O)NCc2ccncc2)c(C)c1	i	-1.7	2.7	97.0	100*	30.0%*	i	-0.861	-16.0
CCc1ccc(NC(=S)N(Cc2ccccc2)Cc2ccccn2)cc1	i	-7.5	-0.2	106.0	25*	i	i	-1.22	-8.0
CC(C)CN1C(=O)C(=O)N(CC(=O)NC(C)CCc2ccccc2)C1=O (stereo unspecified)	i	2.9	1.1	99.0	x	x	x	x	x
CCCCCCCCN1C(=O)[C@H](CC(=O)NCCCOC)C[C@@]2(C(=O)OCC)CCCC=C12	x	x	0.3	94.0	x	x	x	x	x
CCCCNC(=S)Nc1ccc(C(F)(F)F)cc1	i	-6.0	0.3	92.0	100*	40.0%*	i	-0.9	-22.5
CC(C)c1ccc(C(=O)OCC(=O)Nc2cccc(S(=O)(=O)NC3=NCCC3)c2)cc1	x	-3.8	2.8	98.0	x	x	x	x	x
COc1ccc(-c2nc(CN3CCN(c4ncnc5ccccc45)CC3)c(C)o2)c(OC)c1	i	0.9	-2.4	574.0	100*	19.5%*	i	-1.06	-15.0
Cc1nc(NCc2ccco2)c2cn[nH]c2n1	i	-1.6	-2.3	91.0	x	x	x	x	x
C[C@@H](C(=O)Nc1ccc(OC(F)F)c(Cl)c1)N1C(=O)C2CC=CCC2C1=O (stereo partly specified)	i	2.2	-1.6	95.0	x	x	x	x	x
O=C(Nc1ccc(OC(F)(F)F)cc1)N1CCN(c2ccnc3cc(Cl)ccc23)CC1	i	-5.2	-0.6	94.0	100*	i	i	-1.08	-22.5
Cc1cc(C)n2nc(C(=O)OCC(=O)N(Cc3ccccc3)C(C)C)nc2n1	i	-1.7	-0.4	94.0	x	x	x	x	x
CCCCCn1nnnc1-c1nc2cc(C)c(C)cc2[nH]c1=O	x	x	0.1	103.0	x	x	x	x	x
O=c1[nH]c2ccccc2nc1/C=C/c1ccc(F)cc1	i	-1.3	-1.1	180.0	i	i	i	-1.07	23.0
Clc1ccc(N2O[C@H]3C=C[C@@H]2C3)nc1	x	x	-1.1	104.0	x	x	x	x	x
CCN(CCCNC(=O)c1c(C)cc(=O)oc1C)c1ccccc1	i	1.0	-2.7	104.0	25*	i	i	-1.18	-10.0
O=[N+]([O-])c1ccc(N2CCOCC2)cc1NCc1ccccc1	i	1.9	-0.7	94.0	i	x	x	x	x
Cc1cc(C(=O)CSc2ccc(F)cc2)cc(C)c1OC(=S)N(C)C	i	-1.5	-3.5	92.0	100*	i	i	-1.37	-8.0
O=C(NC(=O)C(F)(F)F)Nc1ccc(S(=O)(=O)Nc2nccs2)cc1	i	1.6	0.0	100.0	i	x	x	x	x
